Measured values taken from PubChem BioAssay (EPA / NIEHS).
Active and inactive are the calls of the source. Rule for the calls: active = hit-call score of the fitted dose curve at least 0.9, where 1 is the maximum; inactive = score below 0.9.

The molecules below were run against Heat shock factor protein 1 (Homo sapiens) (UniProt Q00613) (assay: ATG_HSE_CIS: Attagene CIS-FACTORIAL HepG2 Assay for human Heat Shock Transcription Factor 1 (HSE) (AID 2282953)). Details: HepG2 HSE cis-reporter, Attagene RNA transcription; actives raise or lower the signal.
Method: ATG_CIS is a cell-based, multiplexed-readout assay that uses HepG2, a human liver cell line, with measurements taken at 24 hours after chemical dosing in a 24-well plate.ATG_HSE_CIS is one of 52 assay component(s) measured or calculated from the ATG_CIS assay. It is designed to make measurements of mRNA induction, a form of inducible reporter, as detected with fluorescence intensity signals by Reverse transcription polymerase chain reaction (RT-PCR) and Capillary electrophoresis technology.Data from the assay component ATG_HSE_CIS was analyzed into 1 assay endpoint. This assay endpoint, ATG_HSE_CIS, was analyzed with bidirectional fitting relative to DMSO as the negative control and baseline of activity. Using a type of inducible reporter, measures of mRNA for gain or loss-of-signal activity can be used to understand the reporter gene at the transcription factor-level as they relate to the gene HSF1. Furthermore, this assay endpoint can be referred to as a primary readout, because this assay has produced multiple assay endpoints where this one serves a reporter gene function. To generalize the intended target to other relatable targets, this assay endpoint is annotated to the dna binding intended target family, where the subfamily is heat shock protein.
Human liver HepG2 cells are transiently transfected with multiple reporter transcription units (MRTUs) in 6-well plates using FuGene 6 reagent (Roche; 3 ml FuGene/1 mg DNA). The MRTU constructs are regulated by a cis-regulating element (promoter). […] A major difference between the CIS and TRANS system is that in CIS activities of endogenous TFs are measured, whereas the TRANS assay evaluates changes in activities of exogenous, chimeric NR-Gal4 proteins. […] At the end of 24 hour incubation, total RNA was isolated using TriZol reagent (Invitrogen). The isolated RNA is then reverse-transcribed using oligo(dT) primer and Mo-MLV reverse transcriptase (Invitrogen) with DNAse I (Ambion) treatment for 30 min. The one-tenth of the produced cDNA was amplified by PCR using Taq DNA polymerase (Invitrogen) and two reporter sequence-specific primers. The PCR products were fluorescently labeled by primer extension with 6-arboxyfluorescein (6-FAM) 5'-labeled reporter sequence-specific primer (2 min at 95 C, 20 s at 68 C and 10 min at 72 C) and these products were digested with 5U of HpaI (New England Biolabs) for 2h at 37 C. The fragments were purified using Qiaquick PCR columns (Qiagen), analyzed on an ABI 3130xL genetic analyzer (Applied Biosystems) with peak positions identified by using a set of X-rhodamine (ROX)-labeled MapMarker1000 molecular weight standards (BioVentures). The raw capillary electrophoresis data was processed using Attagraph software (Attagene).

Heat shock factor protein 1 (Homo sapiens), sequence (Q00613 whole entry, looked up): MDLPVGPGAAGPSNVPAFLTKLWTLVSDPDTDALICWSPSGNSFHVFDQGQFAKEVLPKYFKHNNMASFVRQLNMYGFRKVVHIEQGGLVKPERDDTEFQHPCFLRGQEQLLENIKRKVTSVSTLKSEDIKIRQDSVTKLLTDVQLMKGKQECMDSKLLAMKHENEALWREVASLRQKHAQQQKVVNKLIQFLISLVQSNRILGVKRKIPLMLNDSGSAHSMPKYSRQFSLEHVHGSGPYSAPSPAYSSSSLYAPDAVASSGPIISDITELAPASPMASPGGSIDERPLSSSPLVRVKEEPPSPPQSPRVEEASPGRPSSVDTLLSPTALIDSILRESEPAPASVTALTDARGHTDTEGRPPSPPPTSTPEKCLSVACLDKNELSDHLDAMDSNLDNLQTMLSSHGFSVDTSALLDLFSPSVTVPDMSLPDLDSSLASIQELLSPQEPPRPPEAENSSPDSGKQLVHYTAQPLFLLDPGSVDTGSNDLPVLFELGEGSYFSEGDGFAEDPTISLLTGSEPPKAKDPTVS

**Q.** How did the outcome turn out when `OC1CCCC1` was run?
**A.** The outcome was “inactive”.

**Q.** `C=C1C2CCC(C2)C1(C)C` (stereo not given) was tested. Which outcome did it give?
**A.** The outcome was “inactive”.

**Q.** For `OCCc1ccncc1`, which outcome is on record?
**A.** The outcome was “inactive”.

**Q.** Which AC50 does the source give for `CC/C=C\C/C=C\C/C=C\CCCCCCCC(=O)O` here?
**A.** The AC50 was 188 µM (active).

**Q.** For `CCCCCCCCCCCSCC(=O)O`, which AC50 is on record?
**A.** Its AC50 is 159 µM (active).

**Q.** How did the outcome turn out when `CC1=CC[C@H](C(C)C)C=C1` was run?
**A.** Its outcome is “inactive”.

**Q.** `CC(=O)C=CC1C(C)=CCC(C)C1(C)C` (stereo not given) was tested. Which outcome did it give?
**A.** Its outcome is “inactive”.

**Q.** How did the outcome turn out when `C[Si](C)O[Si](C)(C)O[Si](C)(C)O[Si](C)C` was run?
**A.** The outcome was “inactive”.

**Q.** `O=C1CCCC1` was tested. Which outcome did it give?
**A.** The outcome was “inactive”.

**Q.** `Cc1oncc1C(=O)Nc1ccc(C(F)(F)F)cc1` was tested. Which outcome did it give?
**A.** The outcome was “inactive”.

**Q.** How did the outcome turn out when `FC(F)(F)C(=NOCC1OCCO1)c1ccc(Cl)cc1` was run?
**A.** Its outcome is “inactive”.

**Q.** For `CC(=O)OCC(=O)[C@@]12N=C(C)O[C@@H]1C[C@H]1[C@@H]3CCC4=CC(=O)C=C[C@]4(C)[C@H]3[C@@H](O)C[C@@]12C`, which outcome is on record?
**A.** Its outcome is “inactive”.

**Q.** Which AC50 does the source give for `CC(C)c1ccc2c(c1)CC[C@H]1[C@](C)(CN)CCC[C@]21C` here?
**A.** Its AC50 is 6.29 µM (active).

**Q.** For `C=COCCCC`, which outcome is on record?
**A.** Its outcome is “inactive”.

**Q.** How did the outcome turn out when `O=C1CCCC(=O)O1` was run?
**A.** Its outcome is “inactive”.

**Q.** For `Cc1cccc(N(C)C(=S)Oc2ccc3ccccc3c2)c1`, which outcome is on record?
**A.** The outcome was “inactive”.

**Q.** Which outcome does the source give for `C=C1[C@H]2CC[C@@H]3[C@H]2C(C)(C)CCC[C@]13C` here?
**A.** The outcome was “inactive”.

**Q.** How did the outcome turn out when `CCN(CCC#N)c1ccc(N=Nc2c(Cl)cc([N+](=O)[O-])cc2Cl)cc1` was run?
**A.** Its outcome is “inactive”.

**Q.** For `CC1=NC(C)OC1C` (stereo not given), which AC50 is on record?
**A.** Its AC50 is 160 µM (active).

**Q.** Which outcome does the source give for `CCOC(=O)N1CCC(=C2c3ccc(Cl)cc3CCc3cccnc32)CC1` here?
**A.** Its outcome is “inactive”.

**Q.** `COc1ccc([C@@H]2CC(=O)c3c(O)cc(O[C@@H]4O[C@H](CO[C@@H]5O[C@@H](C)[C@H](O)[C@@H](O)[C@H]5O)[C@@H](O)[C@H](O)[C@H]4O)cc3O2)cc1OC` was tested. Which outcome did it give?
**A.** Its outcome is “inactive”.

**Q.** `C1=CCCC1` was tested. Which outcome did it give?
**A.** The outcome was “inactive”.

**Q.** With `FC(F)=C(F)OC(F)(F)C(F)(F)C(F)(F)F` as the molecule, how does the outcome read?
**A.** Its outcome is “inactive”.

**Q.** `O=CN1CCCCC1` was tested. Which outcome did it give?
**A.** Its outcome is “inactive”.

**Q.** `CC(=O)[C@@]1(O)CC[C@H]2[C@@H]3C[C@H](C)C4=CC(=O)C=C[C@]4(C)[C@@]3(F)[C@@H](O)C[C@@]21C` was tested. Which outcome did it give?
**A.** The outcome was “inactive”.

**Q.** Which outcome does the source give for `CCOc1nc(F)cc2nc(S(=O)(=O)Nc3c(Cl)cccc3C(=O)OC)nn12` here?
**A.** Its outcome is “inactive”.

**Q.** With `Cc1cc(O)c(Cl)c(C)c1Cl` as the molecule, how does the outcome read?
**A.** Its outcome is “inactive”.

**Q.** `Cc1cccc(C(=O)O)c1` was tested. Which outcome did it give?
**A.** The outcome was “inactive”.

**Q.** Which outcome does the source give for `COCc1c(C(C)C)nc(C(C)C)c(/C=C/[C@@H](O)C[C@@H](O)CC(=O)O)c1-c1ccc(F)cc1` here?
**A.** The outcome was “inactive”.

**Q.** How did the outcome turn out when `C1=Cc2ccccc2C1` was run?
**A.** Its outcome is “inactive”.

**Q.** With `N#[N+]c1ccc2c(S(=O)(=O)[O-])cccc2c1O` as the molecule, how does the outcome read?
**A.** Its outcome is “inactive”.

**Q.** `O=C(O)c1cc2ccccc2nc1C(=O)O` was tested. Which outcome did it give?
**A.** The outcome was “inactive”.

**Q.** How did the outcome turn out when `CCO[Si](C)(OCC)OCC` was run?
**A.** Its outcome is “inactive”.

**Q.** With `[Cl][Nd]([Cl])[Cl]` as the molecule, how does the outcome read?
**A.** The outcome was “inactive”.

**Q.** With `CC1(C)[C@H]2CC[C@]1(C)C(=O)C2` as the molecule, how does the outcome read?
**A.** The outcome was “inactive”.

**Q.** `C=CC(C)(CCC=C(C)C)OC(=O)CC(C)C` (stereo not given) was tested. Which AC50 did it give?
**A.** Its AC50 is 155 µM (active).

**Q.** How did the outcome turn out when `CCCCCCCCCCCCCCCC(=O)OCC` was run?
**A.** Its outcome is “inactive”.

**Q.** Which outcome does the source give for `S=C(NC1CCCCC1)NC1CCCCC1` here?
**A.** Its outcome is “inactive”.

**Q.** `CC(CC=O)CCCC(C)(C)O` (stereo not given) was tested. Which outcome did it give?
**A.** Its outcome is “inactive”.

**Q.** How did the AC50 turn out when `O=C1CCCCCN1SSN1CCCCCC1=O` was run?
**A.** The AC50 was 133 µM (active).
